Experimental data taken from PubChem BioAssay AID651658 (Broad Institute, 2012).
The campaign covered roughly 340,000 compounds. About 5,100 (1.5%) were called active. The sample holds actives, similar compounds and a random draw of the others, so the mix is not that of the screen.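 Rule for the calls: active = mean Tm shift, scaled 0 neutral to 100 positive control, at about 1.3% or above, every replicate too (limit read from the data); inconclusive = no clear call, values can overlap the other calls; inactive = the rest.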

What follows are compounds tested against Fibroblast growth factor 22 (Homo sapiens) (UniProt Q9HCT0) (assay: binders of human FGF22 protein, primary screen, FGF22 synaptogenesis inhibitor project, biophysical, thermal shift, single point (AID 651658)). Settings: recombinant FGF22 thermal shift, SYPRO orange fluorescence; at 9.99 µM; hits give high values; percent of sucrose octasulfate shift, DMSO zero.
Fibroblast growth factor 22 (Homo sapiens), sequence (Q9HCT0 whole entry, looked up): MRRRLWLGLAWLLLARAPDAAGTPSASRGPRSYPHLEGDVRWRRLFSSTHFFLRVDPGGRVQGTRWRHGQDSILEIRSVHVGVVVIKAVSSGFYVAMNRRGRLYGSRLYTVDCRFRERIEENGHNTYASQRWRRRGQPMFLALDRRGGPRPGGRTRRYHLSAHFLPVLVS

SMILES | activity (Tm shift, normalised)
CN1C(=O)c2cccc3c(N)ccc(c23)C1=O | 28.3% (active)
O=C(CN1C(=O)S/C(=C\c2ccccc2Cl)C1=O)NC1C=CS(=O)(=O)C1 (centres undefined) | 43.2% (active)
CN(C)C(=O)c1ccc(NC(=O)COC(=O)c2cc3c(s2)CCCCC3)cc1 | 0.188% (inactive)
CN(CCc1cn[nH]c1)C(=O)CC1C(=O)NCCN1Cc1cccc(Oc2ccccc2)c1 (centres undefined) | 0.231% (inactive)
O=C(Nc1ccncc1)Nc1ccc(F)cc1 | 0.093% (inactive)
Cc1cccc(CN2CCN(C3CN(Cc4ccccc4)S(=O)(=O)C3)CC2)c1 (centres undefined) | -0.158% (inactive)
CC(=O)c1ccccc1OCc1ccc(C(=O)c2ccccc2)cc1 | -0.1% (inactive)
CN(C)CC(=O)N[C@H]1CC[C@@H](CCNC(=O)C2CCCC2)O[C@@H]1CO | 0.021% (inactive)
C/C=C/c1ccc([C@@H]2[C@H](CO)N(CC3CCOCC3)C23CN(S(=O)(=O)CC)C3)cc1 | -0.282% (inactive)
S=C(Nc1ccc(Br)cc1Cl)N1CCC2(CC1)OCCO2 | 43.8% (active)
O=C(C[C@@H]1C[C@@H]2c3cc(NC(=O)Nc4ccc(C(F)(F)F)cc4)ccc3O[C@@H]2[C@@H](CO)O1)NCCc1ccccc1 | 0.083% (inactive)
CC(=O)NC[C@H]1[C@H](c2ccccc2)[C@@H](CO)N1C(=O)Cc1cccnc1 | -0.409% (inactive)
COC(=O)C1=C(N)Oc2cc(C)[nH]c(=O)c2C1c1ccc(Cl)cc1 (centres undefined) | -0.032% (inactive)
O=[N+]([O-])c1ccc2c(c1)C(O)n1nc(-c3ccccc3)nc1S2 (centres undefined) | 0.035% (inactive)
O=C(Cc1ccncc1)N[C@@H]1CC[C@H](CCn2cc(-c3ccccc3F)nn2)O[C@H]1CO | 0.128% (inactive)
CCC1C(=O)NCCN1C(=O)c1ccc2nc(Cc3ccc(OC)cc3)oc2c1 (centres undefined) | 0.064% (inactive)
CCC(C)N(C(=O)COC(=O)c1nc(Cl)ccc1Cl)C1CCS(=O)(=O)C1 (centres undefined) | 0.546% (inactive)
CC(=O)N1CCN(C(=O)C2(NC(=O)Nc3ccc(C)cc3)CCCCC2)CC1 | -0.042% (inactive)
C[C@H]1CN([C@@H](C)CO)C(=O)c2cc(N(C)C)ccc2O[C@@H]1CN(C)Cc1ccccc1 | 0.118% (inactive)
Cc1ccc(S(=O)(=O)N2CCN(C(=O)COC(=O)c3c(C)noc3C)CC2)c(C)c1 | -0.319% (inactive)
CCCC#Cc1ccc([C@H]2[C@H](CO)N3CCCCN(C(=O)c4ccc5c(c4)OCO5)C[C@@H]23)cc1 | 0.555% (inactive)
CO[C@H](CN(C)C(=O)c1cnccn1)[C@@H](C)CN([C@@H](C)CO)S(=O)(=O)c1ccc(C)cc1 | 0.044% (inactive)
CCCCN(C(=O)/C=C/c1ccco1)c1c(N)n(CC(C)C)c(=O)[nH]c1=O | 43.9% (active)
CC1(C)OC(=O)C(=CNC(CO)C(=O)O)C(=O)O1 (centres undefined) | 43.2% (active)
CCc1noc(C)c1C(=O)OCC(=O)c1ccc(NC(=O)CC(C)C)cc1 | -0.332% (inactive)

SMILES | activity (Tm shift, normalised)
Cc1ccccc1OCC(O)CN1CCN(c2ccccn2)CC1 (centres undefined) | 44.2% (active)
S=C(c1ccc(-c2ccccc2)o1)N1CCCCC1 | 43.4% (active)
C[C@H]1CN([C@@H](C)CO)S(=O)(=O)c2ccc(C3=CCCC3)cc2O[C@H]1CN(C)C(=O)Nc1ccc2c(c1)OCO2 | 1.26% (active)
CC(C)NC(=O)N1[C@H](CNC(=O)CN(C)C)[C@@H](c2ccccc2)[C@@H]1CO | -0.154% (inactive)
O=C(NC(=S)N1CCc2ccccc21)c1ccco1 | 0.306% (inactive)
Cc1ccc(S(=O)(=O)Nc2ccc3c(c2)C(=O)N(C)[C@@H]2CC[C@@H](CC(=O)O)O[C@H]2CO3)cc1 | -0.106% (inactive)
C[C@@H](O)C#Cc1ccc([C@H]2[C@H](CO)N3CCCCN(C(=O)c4ccc(F)cc4)C[C@@H]23)cc1 | 0.261% (inactive)
O=C(N[C@H]1CC[C@@H](CCNS(=O)(=O)c2ccc(F)cc2)O[C@@H]1CO)c1ccccn1 | 0.123% (inactive)
O=C(Nc1ccccc1F)N[C@H]1C=C[C@H](CC(=O)N2CCCCC2)O[C@H]1CO | 0.391% (inactive)
CO[C@@H]1CN(C)C(=O)c2cc(NC(C)=O)ccc2OC[C@H](C)N(C(=O)CC2CC2)C[C@@H]1C | 0.119% (inactive)
Cc1cccc(NC(=O)Nc2ccc3c(c2)OCO3)n1 | 43.6% (active)
O=C(CCN1CCCCC1)N[C@H]1CC[C@H](CCNS(=O)(=O)c2ccc(F)cc2)O[C@@H]1CO | 0.837% (inactive)
C/C(=N\Nc1nc(N2CCOCC2)nc(N2CCOCC2)n1)c1ccc([N+](=O)[O-])cc1 | 0.46% (inactive)
C[C@H]1CCCCO[C@@H](CN(C)Cc2ccccc2)[C@@H](C)CN([C@@H](C)CO)C(=O)c2cc(NC(=O)CCCN(C)C)ccc2O1 | -0.026% (inactive)
O=C(c1cnn2ccccc12)N1CCc2ccccc21 | -0.357% (inactive)
CC(Sc1nncn1C)C(=O)Nc1cc(C(F)(F)F)ccc1N1CCOCC1 (centres undefined) | 43% (active)
Cc1ccc(S(=O)(=O)N(C)C[C@@H]2OCCCC[C@@H](C)Oc3ccc(NS(=O)(=O)c4ccccc4)cc3C(=O)N([C@H](C)CO)C[C@@H]2C)cc1 | -0.059% (inactive)
COc1ccc(NC(=O)N[C@H]2CC[C@@H](CCNC(=O)c3cc(Cl)cc(Cl)c3)O[C@H]2CO)cc1 | 0.37% (inactive)
O=C(C[C@H]1C[C@H]2c3cc(NC(=O)Nc4ccc(F)cc4)ccc3O[C@H]2[C@@H](CO)O1)NCC1CC1 | -0.077% (inactive)
CNS(=O)(=O)c1ccc(C(=O)NCC(=O)NCCc2ccc3c(c2)OCCO3)cc1 | 0.051% (inactive)
C[C@H](CO)N1C[C@H](C)[C@H](CN(C)C(=O)NC2CCCCC2)Oc2c(NC(=O)c3nc4ccccc4s3)cccc2C1=O | -0.035% (inactive)
CCC(O)CNc1nc(-n2nc(C)cc2C)nc2sc3c(c12)CC(C)(C)OC3 (centres undefined) | -0.058% (inactive)
COCCn1cnc2c1c(=O)n(Cc1ccc(Br)cc1)c(=O)n2Cc1ccccc1 | 0.138% (inactive)
CO[C@H]1CN(C)C(=O)c2cc(NC(=O)C3CCC3)ccc2OC[C@H](C)N(CC2CCCCC2)C[C@@H]1C | 0.141% (inactive)
